Test results reported in ChEMBL document CHEMBL4296182, “CO-ADD screening of NIH NCI Diversity Set V”.
Entries with a potency or affinity are not part of this list.

Each molecule was assayed on Klebsiella pneumoniae. Conditions: Concentration 20 uM; ASSAY_TEST Inhibition of Bacterial Growth; detection method Absorption (OD600); MEDIA CAMHB; plate type 384well; NBS; CORNING #3640; time 18 hr.

| Compound | Inhibition [%] |
| --- | --- |
| O=[N+]([O-])c1cc(-c2ccc([As](=O)(O)O)cc2)ccc1[As](=O)(O)O | 17.36 |
| O=P(Oc1ccccc1)(Oc1ccccc1)c1ccccc1 | 1.03 |
| Cc1ccccc1-n1c(/C=C\c2ccccn2)nc2ccccc2c1=O | 14.95 |
| CSc1nc(=O)c(/N=N/c2ccc([As](=O)(O)O)cc2)c(N)[nH]1 | 8.89 |
| COc1ccc2c(c1)C13CCN(C)C(C2)C1CCC1(C3)OCCO1 (centres undefined) | 10.59 |
| CCCC(=O)N(C)C1=Nc2ccc(Cl)cc2C(c2ccccc2)=[N+]([O-])C1 | 24.44 |
| O=P(OC1=CCCCC1)(c1ccccc1)c1ccccc1 | 9.43 |
| O=C(Nc1ccc(F)cc1)Oc1cccnc1O | 11.14 |
| CC(C)(C)c1cc(C=C(C#N)C#N)cc(C(C)(C)C)c1O [TYRPHOSTIN A9] | 23.47 |
| SC1=NC2(CCCCC2)NC12CCCCC2 | 17.38 |
| Cc1ncc([N+](=O)[O-])n1CCOC(N)=O [BAMNIDAZOLE] | 2.21 |
| C=CCNC(=S)Nc1ccc(OC(=O)Nc2ccc(Cl)c(Cl)c2)cc1 | 5.22 |
| CC(C)CC(NC=O)C(=O)O.COc1cc2c(cc1OC)C13CCN4CC5=CCOC6CC(=O)N2C1C6C5CC43 (centres undefined) | 12.71 |
| CN(C)C1CCc2[nH]c3c(F)cc(F)cc3c2C1 (centres undefined) [FLUCINDOLE] | 23.22 |
| C1CC2NCCC3NCCC(N1)N32 (centres undefined) | 14.06 |
| CCN1CCc2ccccc2C1 | 8.74 |

| Compound | Inhibition [%] |
| --- | --- |
| c1ccc(C2NCCc3[nH]cnc32)cc1 (centres undefined) | 10.31 |
| CN(C)P(=O)(N(C)C)N1CC1 | 12.98 |
| O=C1/C(=C\c2ccccc2)C2OCC=C3CN4CCC56c7ccccc7N1C5C2C3CC46 (centres undefined) | 12.64 |
| CN1CCN(c2nc(N)c(Br)c(Cl)n2)CC1 | 16.05 |
| FCCN(CCF)c1cccc(Cl)c1 | 20.4 |
| CN1CCC(c2c[nH]c3ccccc23)C1 (centres undefined) | 8.23 |
| CCN1CC2C3CCC(C)(O3)C2C1 (centres undefined) | 12.11 |
| COc1ccc(CCNC2(C#N)CCCCC2)cc1OC | 9.13 |
| COc1ccc2c(c1O)[C@]13CCN(C)[C@H](C2)[C@@H]1CCC(=O)C3 | 14.9 |
| COc1ccc2c(c1)NP(=S)(Oc1ccccc1)N2 (centres undefined) | 16.19 |
| O=C1C[C@@H]2OCC=C3C[N+]4([O-])CC[C@]56c7ccccc7N1[C@H]5[C@H]2[C@H]3C[C@@H]64 (some centres undefined) | 13.5 |
| NC=C1C(=O)N(c2ccccc2)C(=O)N(c2ccccc2)C1=O | 10.61 |
| CN1CCCC1c1ccc(O)nc1 (centres undefined) | 15.46 |
| C[C@H]1[C@H](C)N1CC(O)Cn1ccnc1[N+](=O)[O-] (some centres undefined) | 19.25 |
| C[C@H]1CC[C@H]2NCCN[C@H]2C1 | 13.98 |
| Cc1ccccc1NC(=O)Oc1cccc(OC(=O)c2ccccc2)c1 | 11.95 |

These molecules were tested on Candida albicans. Conditions: 20 µM.

| Compound | Inhibition [%] |
| --- | --- |
| O=[N+]([O-])c1cc(-c2ccc([As](=O)(O)O)cc2)ccc1[As](=O)(O)O | 0.95 |
| O=P(Oc1ccccc1)(Oc1ccccc1)c1ccccc1 | 4.45 |
| Cc1ccccc1-n1c(/C=C\c2ccccn2)nc2ccccc2c1=O | 5.08 |
| CSc1nc(=O)c(/N=N/c2ccc([As](=O)(O)O)cc2)c(N)[nH]1 | -0.24 |
| COc1ccc2c(c1)C13CCN(C)C(C2)C1CCC1(C3)OCCO1 (centres undefined) | 2.14 |
| CCCC(=O)N(C)C1=Nc2ccc(Cl)cc2C(c2ccccc2)=[N+]([O-])C1 | 4.49 |
| O=P(OC1=CCCCC1)(c1ccccc1)c1ccccc1 | 4.11 |
| O=C(Nc1ccc(F)cc1)Oc1cccnc1O | 5.85 |
| CC(C)(C)c1cc(C=C(C#N)C#N)cc(C(C)(C)C)c1O [TYRPHOSTIN A9] | 14.2 |
| SC1=NC2(CCCCC2)NC12CCCCC2 | 4.26 |
| Cc1ncc([N+](=O)[O-])n1CCOC(N)=O [BAMNIDAZOLE] | 2.39 |
| C=CCNC(=S)Nc1ccc(OC(=O)Nc2ccc(Cl)c(Cl)c2)cc1 | 2.25 |
| CC(C)CC(NC=O)C(=O)O.COc1cc2c(cc1OC)C13CCN4CC5=CCOC6CC(=O)N2C1C6C5CC43 (centres undefined) | -1.26 |
| CN(C)C1CCc2[nH]c3c(F)cc(F)cc3c2C1 (centres undefined) [FLUCINDOLE] | 2.28 |
| C1CC2NCCC3NCCC(N1)N32 (centres undefined) | -0.83 |
| CCN1CCc2ccccc2C1 | 0.25 |

| Compound | Inhibition [%] |
| --- | --- |
| c1ccc(C2NCCc3[nH]cnc32)cc1 (centres undefined) | 0.7 |
| CN(C)P(=O)(N(C)C)N1CC1 | -1.16 |
| O=C1/C(=C\c2ccccc2)C2OCC=C3CN4CCC56c7ccccc7N1C5C2C3CC46 (centres undefined) | -0.43 |
| CN1CCN(c2nc(N)c(Br)c(Cl)n2)CC1 | 2.84 |
| FCCN(CCF)c1cccc(Cl)c1 | 0.87 |
| CN1CCC(c2c[nH]c3ccccc23)C1 (centres undefined) | 0.53 |
| CCN1CC2C3CCC(C)(O3)C2C1 (centres undefined) | 0.39 |
| COc1ccc(CCNC2(C#N)CCCCC2)cc1OC | 2.4 |
| COc1ccc2c(c1O)[C@]13CCN(C)[C@H](C2)[C@@H]1CCC(=O)C3 | 0.05 |
| COc1ccc2c(c1)NP(=S)(Oc1ccccc1)N2 (centres undefined) | 18.7 |
| O=C1C[C@@H]2OCC=C3C[N+]4([O-])CC[C@]56c7ccccc7N1[C@H]5[C@H]2[C@H]3C[C@@H]64 (some centres undefined) | 3.06 |
| NC=C1C(=O)N(c2ccccc2)C(=O)N(c2ccccc2)C1=O | 0.46 |
| CN1CCCC1c1ccc(O)nc1 (centres undefined) | -1.49 |
| C[C@H]1[C@H](C)N1CC(O)Cn1ccnc1[N+](=O)[O-] (some centres undefined) | 3.06 |
| C[C@H]1CC[C@H]2NCCN[C@H]2C1 | 0.84 |
| Cc1ccccc1NC(=O)Oc1cccc(OC(=O)c2ccccc2)c1 | 0.43 |
